# Reference: PubChem BioAssay (EPA / NIEHS)
# “And” between values parts separate entries of the source, which are not always exact repeats. Identical values can stand only once. The source made the active and inactive calls. The calls were made as follows: active = hit-call score of the fitted dose curve at least 0.9, where 1 is the maximum; inactive = score below 0.9.
# Read-out: Tissue plasminogen activator (tPA), PLAT (gene 5327)
# Assay: BSK_BE3C_tPA: BioMAP Diversity Plus: BE3C Assay for Tissue plasminogen activator (tPA) Biomarker Activity (AID 2283041)
# Conditions: primary human bronchial epithelial cells; actives raise or lower the signal
# Experimental: BSK_BE3C is a cell-based, multiplexed-readout assay that uses bronchial epithelial cell, a human lung primary cell, with measurements taken at 24 hours after chemical dosing in a 96-well plate.BSK_BE3C_tPA is an assay component measured in the BSK_BE3C assay. It measures tPA antibody related to regulation of gene expression using ELISA technology.Data from the assay component BSK_BE3C_tPA was analyzed into 1 assay endpoint. This assay endpoint, BSK_BE3C_tPA, was analyzed with bidirectional fitting relative to DMSO as the negative control and baseline of activity. Using a type of binding reporter, gain or loss-of-signal activity can be used to understand changes in the signaling as they relate to the gene PLAT. Furthermore, this assay endpoint can be referred to as a primary readout, because this assay has produced multiple assay endpoints where this one serves a signaling function. To generalize the intended target to other relatable targets, this assay endpoint is annotated to the protease intended target family, where the subfamily is serine protease.
# The levels of cell surface (or secreted, indicated by the prefix "s") biomarker endpoints were measured by ELISA. Overt cytotoxicity to cells in confluent adherent cultures (all systems other than the BT system) was assessed by measuring total protein levels using sulforhodamine B (SRB) staining in parallel cultures at the time of biomarker measurements, indicated as SRB endpoints. For proliferation assays for adherent cell types, individual cell types are cultured at sub-confluence and relative cell numbers quantified by SRB staining at time points optimized for each system (48 h: 3C and CASM3C systems; 72 h: BT and HDF3CGF systems; 96 h: SAg system). SRB was performed by staining cells with 0.1% SRB after fixation with 10% TCA and reading wells at 560 nm.Viability and proliferation of PBMC (T cells) was quantified by Alamar Blue reduction for the SAg and BT systems. For PBMC viability (referred to as PBMC Cytotoxicity within the assay endpoint names), cells were plated (75,000/well in a 96-well plate) and then chemical samples added for 1 h before addition of activators, SEB and TSST-1 (20 ng/mL final concentration each). Cells were incubated for 90 h. Then, Alamar Blue (20 uL/well) (Invitrogen, Cat DAL1100) was added for 6 h, and the plates were read with a fluorescence microplate reader at 546/580 nm (excitation/emission). For PBMC proliferation, cells were plated and activated as above but incubated for only 16 h prior to addition of Alamar Blue. Plates were read after 6 h.
SMILES,outcome,AC50
CCCCCCCCCCC1CO1 (configuration not stated),inactive,–
COc1cc(CNC(=O)CCCC/C=C/C(C)C)ccc1O,inactive,–
Cc1cccnc1,inactive,–
CCC[Si](OC(C)=O)(OC(C)=O)OC(C)=O,inactive,–
CCCCC(CC)COC(=O)C=Cc1ccc(OC)cc1 (configuration not stated),inactive,–
Sc1nc2ccccc2s1,inactive,–
CC(C)C1OCCN1CCOC(=O)NCCCCCCNC(=O)OCCN1CCOC1C(C)C (configuration not stated),inactive,–
CCCCCCCCCCCCCCCCCC[N+](C)(C)C,–,1.32 µM (active)
CC[N+](CC)(CC(=O)Nc1c(C)cccc1C)Cc1ccccc1 (tested in a mixture with another compound),inactive,–
CCC(C)=NO,inactive,–
O=C(C(=O)c1ccccc1)c1ccccc1,inactive,–
COc1ccccc1Oc1c(NS(=O)(=O)c2ccc(C(C)(C)C)cc2)nc(-c2ncccn2)nc1OCCO,inactive,–
CN(C)CCC(c1ccc(Cl)cc1)c1ccccn1 (configuration not stated),inactive,–
C1CN(CCOCCN2CCOCC2)CCO1,inactive,–
CC(C)CC(=O)CC(C)CC(C)C (configuration not stated),–,29.4 µM (active)
COc1ccc(C(=O)c2ccccc2O)c(O)c1,inactive,–
Oc1cccc2ccccc12,inactive,–
Cc1cc(-n2nc3ccc(Cl)cc3n2)c(O)c(C(C)(C)C)c1,inactive,–
CN(C)c1ccc(C(c2ccccc2)c2ccc(N(C)C)cc2)cc1,–,6.47 µM (active)
CCCCCCC(O)CCCCCCCCCCC(=O)OC (configuration not stated),inactive,–
OC(C(F)(F)F)(C(F)(F)F)C(O)(C(F)(F)F)C(F)(F)F,–,17 µM (active) and 16 µM (active)
CN(C)Cc1cc(C(C)(C)C)c(O)c(C(C)(C)C)c1,inactive,–
CCCCCCCCCC/C=C/C1CC(=O)OC1=O (configuration not stated),–,14.5 µM (active)
COC(=O)/C=C\C(=O)OC,inactive,–
O=[N+]([O-])c1cc(S(=O)(=O)Nc2ccccc2)ccc1Nc1ccccc1,–,34 µM (active) and 29.7 µM (active)
CC[N+](CC)(CC(=O)Nc1c(C)cccc1C)Cc1ccccc1,inactive,–
Cc1c(C(N)=O)cc([N+](=O)[O-])cc1[N+](=O)[O-],inactive,–
